Compound activity from PubChem.
The list is not random: actives were taken first. Their share in the collection is about 4.6%.
TRHR ag – TRH receptor (human) agonism. P34981. TRHR cells, calcium flux fluo-8, FDSS agonist mode. activation, % at 2 µM. 360,000 compounds, 0.18% hits. AID 493084; note: 0% is about no effect
Target sequence (P34981 whole entry, looked up): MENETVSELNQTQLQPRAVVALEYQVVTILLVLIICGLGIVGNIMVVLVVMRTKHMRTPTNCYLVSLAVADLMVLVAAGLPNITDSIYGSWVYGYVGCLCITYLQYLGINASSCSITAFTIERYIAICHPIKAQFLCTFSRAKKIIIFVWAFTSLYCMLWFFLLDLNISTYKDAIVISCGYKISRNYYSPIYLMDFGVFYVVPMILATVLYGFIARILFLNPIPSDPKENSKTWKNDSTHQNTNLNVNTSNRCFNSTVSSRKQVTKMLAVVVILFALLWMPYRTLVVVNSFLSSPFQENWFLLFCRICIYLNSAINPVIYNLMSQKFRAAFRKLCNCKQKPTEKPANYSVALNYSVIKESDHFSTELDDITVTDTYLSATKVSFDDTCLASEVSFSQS
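Steps: seed TRHR cells overnight; add fluo-8 no-wash Ca dye, RT 30 min–1.5 h; record 10 s baseline; pin-transfer compounds; monitor fluorescence 1 cycle/s for the agonist window. Calcium increases flag candidate agonists.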
TRHR enhancer – TRH receptor (human) allosteric enhancement; P34981; TRHR cells, fluo-8 calcium fluorescence, EC20 TRH enhancement; enhancement, % at 2 µM; 360,000 compounds, 0.66% hits; in the data active = enhancement above about 30%; note: 0% is about no effect
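Enhancer read-out: after compound pinning and an initial kinetic agonist-mode read, an EC20 of TRH (10 nM final) was injected and fluo-8 calcium signal (Ex 480/Em 530) followed at 1 s/cycle for 100 cycles in TRHR-expressing cells.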
D1 potentiator – potentiators of human D1 dopamine receptor | HEK293 TREx D1 cells, calcium flux, dopamine EC20 potentiation | 360,000 compounds, 0.036% hits | P21728 | AID 504651 | potentiation, % at 10 µM; in the data active = potentiation above about 30%; note: 0% is about no effect
D1 ag – activates the human D1 dopamine receptor. activation, % at 2 µM. P21728. HEK293 T-REx D1 cells, calcium flux, agonist mode. 360,000 compounds, 1% hits; note: 0% is about no effect
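Tetracycline-induced HEK293 TREx D1 cells, force-coupled to calcium signalling, were dye-loaded with a no-wash calcium kit. Compound was pin-added after a 10 s baseline. Fluorescence was read kinetically at 1 cycle/s for 180 s, with calcium rises flagged as agonism.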
D1 antag – human D1 dopamine receptor antagonism. P21728. HEK293 TREx D1 cells, calcium flux, dopamine EC80; hits give low values. activity change, negative = inhibition, % at 10 µM. 360,000 compounds, 3.2% hits; in the data active = activity change below about -30%; note: % is set by controls: 0 for no effect and ±100 for the full control effect
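Cells carrying a force-coupled, tetracycline-inducible human D1 receptor report calcium flux. Each well gets a 10 s baseline, compound with 180 s monitoring, then an EC80 dopamine stimulus with a second 180 s kinetic read.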
Starred values were filed as active, the others as inactive; . = not tested or not shown. Cut-off read from the data, not from the text of the source, unless noted: active = activation above about 30%; inactive = the rest.

SMILES	TRHR ag	TRHR enhancer	D1 potentiator	D1 ag	D1 antag
O=C(NCC1CCN(S(=O)(=O)c2ccccc2)CC1)Nc1ccc(F)cc1F	-1	-8	-3	5	-58*
O=C(N/N=C/c1cccs1)C(=O)Nc1cccc(Cl)c1	1	13	-4	14	-66*
CC(C)(C)SCCNC(=O)/C=C/c1ccc([N+](=O)[O-])cc1	2	24	-5	13	-36*
COCCCNS(=O)(=O)c1cc(-c2onc(C)c2C)ccc1OC	0	8	-3	3	8
Cc1ccc(C)c2[nH]c(=O)c(CN(CCN3CCCC3)C(=O)Nc3cccc(Cl)c3)cc12	0	3	-11	39*	-12
CCc1ccc2oc(-c3cccc(NC(=O)COc4ccccc4Cl)c3)nc2c1	1	43*	-3	-1	8
Cc1ccc(CCNC(=O)c2cnc3c(C)cccn3c2=O)cc1	1	4	0	0	1
CCc1ccc(CN2CCc3nc(Nc4ccc5c(c4)OCCO5)ncc3C2)cc1	1	4	0	1	-66*
NS(=O)(=O)c1ccc(CCNc2nc3c(-c4cccc(F)c4)nnn3c3ccc(Cl)cc23)cc1	1	2	-1	4	-15
Cc1cccc(-c2ccc3ncnc(N(C)Cc4ccco4)c3c2)c1	0	-3	3	4	0
Cc1nn(C)c(NC(=O)c2ccc([N+](=O)[O-])cc2)c1Cl	0	19	1	2	-24
CCN(CC(=O)NCc1ccc(F)cc1)C(=O)c1ccc(Cl)cc1	-2	7	-3	1	7
CN(C)CC(CCC(CN(C)C)C(O)(c1ccccc1)c1ccccc1)C(O)(c1ccccc1)c1ccccc1 (stereo unspecified)	5	-15	-7	27	-41*
O=C(c1cccc(N2CCCC2=O)c1)N1CCN(c2cccc(Cl)c2)CC1	0	-3	-7	17	-57*
CCOC(=O)c1ccccc1NC(=O)CSc1nc(=O)[nH]c2c1CCC2	-1	2	2	-2	.
Cc1ccc(C(=O)Nc2cccc(C(=O)NCc3ccccc3)c2)cc1	-1	-7	-12	2	-10
CC(=O)c1ccc(OCc2cc(C(=O)N(C)Cc3ccccn3)no2)cc1	0	0	8	3	-73*
COc1ccc([C@@H]2CC(=O)c3c(O)cc(O)cc3O2)cc1O	0	-1	-1	-2	-15
N#C/C(=C\C1CC=CCC1)c1nc2ccccc2[nH]1 (stereo unspecified)	0	-6	-10	22	-35*
CCOc1ccc2ncc3c(-c4cccc(OC)c4)nn(-c4ccccc4)c3c2c1	-1	20	0	6	12
COc1ccccc1N1CCN(C(=O)c2cc(-c3ccc4c(c3)OCO4)on2)CC1	0	1	-4	1	-5
COc1ccc(NS(=O)(=O)c2ccc(-n3cccn3)cc2)cc1OC	1	-3	-7	15	-33*
CCCn1c2ccccc2c2cnn(CC(=O)NCC3CCN(Cc4ccccc4C)CC3)c(=O)c21	0	-5	4	-1	4
CCCCc1ccc(NC(=S)NCc2cccs2)cc1	0	-3	0	8	-32*
CCOc1ccc(-n2c(CCC(=O)O)ccc2-c2ccc(Br)cc2)cc1	0	33*	1	6	-7
SMILES	TRHR ag	TRHR enhancer	D1 potentiator	D1 ag	D1 antag
COc1cc(/C=C2/C(=O)NN(c3cccc(C)c3)C2=O)cc([N+](=O)[O-])c1O	0	9	17	1	-4
Cc1cc(C(=S)N2CCOCC2)c(C)n1-c1ccc(Cl)cc1	1	5	-3	5	-31*
Cc1nn2c(=O)cc(COC(=O)c3ccccc3NC(=O)c3cccs3)nc2s1	0	3	0	0	10
COc1cccc(NC(=O)c2sc3nc(C)c(C(=O)Nc4ccc(C)cc4C)c(-c4ccco4)c3c2N)c1	8	4	-1	36*	-11
COc1cc(/C=C2/SC(=S)N(Cc3ccccc3)C2=O)ccc1O	39*	7	8	102*	6
COc1ccccc1NS(=O)(=O)c1cccc(C(=O)N/N=C/c2c(CO)cnc(C)c2O)c1	16	-3	-7	13	-30*
COC(=O)CN1C(=S)N(c2ccc(OC)cc2)C(=O)/C1=C/c1ccc(N2CCOCC2)cc1	10	-3	-4	33*	.
CCN(CCCNC(=O)CN1N=C(c2ccccc2)CCC1=O)c1cccc(C)c1	-1	5	-1	-4	13
Cc1cccc(-n2c(CNC(=O)Cc3ccccc3)n[nH]c2=S)c1	0	3	7	1	1
CCOc1cccc(CN(CC)CC2CCCN(CCc3cccc(OC)c3)C2)c1O (stereo unspecified)	0	34*	-11	4	-17
COc1cc(NC(=O)c2cc3cc4ccc(OC)c(Cl)c4nc3s2)cc(OC)c1	1	0	-1	2	-4
COc1ccccc1CNC(=O)c1ccc(N2Cc3cccc(OC)c3Oc3ncccc32)s1	0	2	-6	2	-9
Cc1ccc(NC(=O)CCCn2c(=O)c3cccn3c3ccccc32)c(C)c1	0	20	0	-2	-14
COc1ccc(CNC(=O)c2c(C)cc(=O)oc2C)cc1	1	1	0	1	-33*
O=C(Cn1c(=O)n(Cc2ccco2)c(=O)c2sc3ccccc3c21)Nc1ccc(F)cc1F	0	0	-2	6	-5
O=C(Nc1ccc([N+](=O)[O-])cc1)Nc1nc(-c2ccc(Cl)s2)cs1	0	5	-7	29	-47*
CCn1cc2nc(SCc3cccc(C(F)(F)F)c3)n(Cc3ccc(Cl)cc3)c(=O)c2n1	2	-6	-4	8	34
CCCCCn1c(CCCNC(=O)c2ccc(Cl)cc2)nc2ccccc21	-2	12	-1	7	3
CCn1c(=O)c2cc(C(=O)N(CC(C)C)CC(C)C)sc2c2ccccc21	0	10	-2	0	-7
CCS(=O)(=O)C1=NN2C(=N)/C(=C\c3ccc(OC(=O)c4ccco4)c(OC)c3)C(=O)N=C2S1	2	-3	5	4	-33*
N#Cc1c2ccc(OCC(=O)NCc3ccco3)cc2n2ccccc12	13	-5	-1	8	-8
Nc1ccc(S(=O)(=O)NC2(C(F)(F)F)NC(=O)N(c3cccc(Cl)c3)C2=O)cc1 (stereo unspecified)	1	-5	-4	0	-6
CC(C)(C)NS(=O)(=O)c1ccc(OCC(=O)Nc2ccc3c(c2)OCCO3)cc1	0	-1	-7	4	-30*
